# Read-outs that look alike come from different tables or passages of the source.
# Legend:
# Design in all cases: species or system human, MV4-11 + K-562 + COLO205 + SK-N-BE2 + OVCAR-8
# CDK7 = settings: read-out: apparent Kd; compound concentrations: 100 nM and 1000 nM (sheet 'Samples'), CATDS: 8.4335056049156601E-2; n = 1
# EPHA5 = settings: read-out: apparent Kd; compound concentrations: 100 nM and 1000 nM (sheet 'Samples'), CATDS: 7.2696381065974702E-2; n = 1
# EPHB4 = settings: read-out: apparent Kd; compound concentrations: 100 nM and 1000 nM (sheet 'Samples'), CATDS: 7.5541211933236804E-2; n = 1
# ERCC2 = settings: read-out: apparent Kd; compound concentrations: 100 nM and 1000 nM (sheet 'Samples'), CATDS: 9.6102785253179598E-2; n = 1
# FER = settings: read-out: apparent Kd; compound concentrations: 100 nM and 1000 nM (sheet 'Samples'), CATDS: 7.77606230380051E-2; n = 1
# GAK = settings: read-out: apparent Kd, n = 1
# GSK3A = settings: read-out: apparent Kd; compound concentrations: 100 nM and 1000 nM (sheet 'Samples'), CATDS: 7.5555777377750599E-2; n = 1
# PIK3C3 = settings: read-out: apparent Kd; compound concentrations: 100 nM and 1000 nM (sheet 'Samples'), CATDS: 0.106578843558364; n = 1
# PIK3CB = settings: read-out: apparent Kd; compound concentrations: 100 nM and 1000 nM (sheet 'Samples'), CATDS: 0.68027770173125801; n = 1
# TNK1 = settings: read-out: apparent Kd; compound concentrations: 100 nM and 1000 nM (sheet 'Samples'), CATDS: 9.2477692433592898E-2; n = 1
# TNK2 = settings: read-out: apparent Kd; compound concentrations: 100 nM and 1000 nM (sheet 'Samples'), CATDS: 8.9325991753534395E-2; n = 1
# CDKL5 = settings: read-out: apparent Kd; compound concentrations: 100 nM and 1000 nM (sheet 'Samples'), CATDS: 0.50656570893737995; n = 1
# PRKAG2 = settings: read-out: apparent Kd; compound concentrations: 100 nM and 1000 nM (sheet 'Samples'), CATDS: 0.49360231247915698; n = 1
# CLK1 = settings: read-out: apparent Kd; compound concentrations: 100 nM and 1000 nM (sheet 'Samples'), CATDS: 0.24190894696409601; n = 1
# CLK2 = settings: read-out: apparent Kd; compound concentrations: 100 nM and 1000 nM (sheet 'Samples'), CATDS: 8.8411635671529196E-2; n = 1
# CLK4 = settings: read-out: apparent Kd; compound concentrations: 100 nM and 1000 nM (sheet 'Samples'), CATDS: 0.28990629676542801; n = 1
# DYRK1A = settings: read-out: apparent Kd; compound concentrations: 100 nM and 1000 nM (sheet 'Samples'), CATDS: 7.2131324717133599E-2; n = 1
# JAK1 = settings: read-out: apparent Kd; compound concentrations: 100 nM and 1000 nM (sheet 'Samples'), CATDS: 8.1370183106340005E-2; n = 1
# PI4KB = settings: read-out: apparent Kd; compound concentrations: 100 nM and 1000 nM (sheet 'Samples'), CATDS: 0.120056979351962; n = 1
# PIK3C2B = settings: read-out: apparent Kd; compound concentrations: 100 nM and 1000 nM (sheet 'Samples'), CATDS: 8.8068304969215402E-2; n = 1
# TNIK = settings: read-out: apparent Kd; compound concentrations: 100 nM and 1000 nM (sheet 'Samples'), CATDS: 8.7825927191877803E-2; n = 1
# CIT = settings: read-out: apparent Kd; compound concentrations:100 nM and 1000 nM (sheet 'Samples'); n = 1
# COX5A = settings: read-out: apparent Kd; compound concentrations:100 nM and 1000 nM (sheet 'Samples'); n = 1
# CSNK1A1 = settings: read-out: apparent Kd; compound concentrations:100 nM and 1000 nM (sheet 'Samples'); n = 1
# CSNK1D = settings: read-out: apparent Kd; compound concentrations:100 nM and 1000 nM (sheet 'Samples'); n = 1
# CSNK1E = settings: read-out: apparent Kd; compound concentrations:100 nM and 1000 nM (sheet 'Samples'); n = 1
# DDR2 = settings: read-out: apparent Kd; compound concentrations:100 nM and 1000 nM (sheet 'Samples'); n = 1
# MAP2K2 = settings: read-out: apparent Kd; compound concentrations:100 nM and 1000 nM (sheet 'Samples'); n = 1
# MAPK10 = settings: read-out: apparent Kd; compound concentrations:100 nM and 1000 nM (sheet 'Samples'); n = 1
# MAPK11 = settings: read-out: apparent Kd; compound concentrations:100 nM and 1000 nM (sheet 'Samples'); n = 1
# MAPK14 = settings: read-out: apparent Kd; compound concentrations:100 nM and 1000 nM (sheet 'Samples'); n = 1
# MAPK9 = settings: read-out: apparent Kd; compound concentrations:100 nM and 1000 nM (sheet 'Samples'); n = 1
# MAPKAPK2 = settings: read-out: apparent Kd; compound concentrations:100 nM and 1000 nM (sheet 'Samples'); n = 1
# NLK = settings: read-out: apparent Kd; compound concentrations:100 nM and 1000 nM (sheet 'Samples'); n = 1
# NNT = settings: read-out: apparent Kd; compound concentrations:100 nM and 1000 nM (sheet 'Samples'); n = 1
# PIP4K2C = settings: read-out: apparent Kd; compound concentrations:100 nM and 1000 nM (sheet 'Samples'); n = 1
# PKN3 = settings: read-out: apparent Kd; compound concentrations:100 nM and 1000 nM (sheet 'Samples'); n = 1
# PRKD2 = settings: read-out: apparent Kd; compound concentrations:100 nM and 1000 nM (sheet 'Samples'); n = 1
# PSMC3 = settings: read-out: apparent Kd; compound concentrations:100 nM and 1000 nM (sheet 'Samples'); n = 1
# RIPK2 = settings: read-out: apparent Kd; compound concentrations:100 nM and 1000 nM (sheet 'Samples'); n = 1
# TGFBR1 = settings: read-out: apparent Kd; compound concentrations:100 nM and 1000 nM (sheet 'Samples'); n = 1
compound,measurement,setting,value
O=c1cc(N2CCOCC2)nc2n(Cc3cccc(Cl)c3Cl)ccn12 [GSK2286295A],potency estimated from few doses,CDK7,0.923 µM
same,potency estimated from few doses,EPHA5,1.36 µM
same,potency estimated from few doses,EPHB4,1.22 µM
same,potency estimated from few doses,ERCC2,0.687 µM
same,potency estimated from few doses,FER,1.13 µM
same,potency estimated from few doses,"GAK; compound concentrations: 100 nM and 1000 nM (sheet 'Samples'), CATDS: 7.8204164782115004E-2",1.11 µM
same,potency estimated from few doses,GSK3A,1.22 µM
same,potency estimated from few doses,PIK3C3,0.554 µM
same,potency estimated from few doses,PIK3CB,0.0218 µM
same,potency estimated from few doses,TNK1,0.747 µM
same,potency estimated from few doses,TNK2,0.807 µM
COc1ccc(Nc2nccc(N3CCC(NC(=O)Nc4cc(C)ccc4C)C3)n2)cc1 (stereo not shown) [GSK1379741A],potency estimated from few doses,CDKL5,1.86 µM
same,potency estimated from few doses,PRKAG2,1.96 µM
Cl.O=C1Nc2ccc(-c3cccnc3)cc2C1=Cc1cc(Br)c(O)c(Br)c1 [GW2429374A],potency estimated from few doses,CLK1,0.0752 µM
same,potency estimated from few doses,CLK2,0.766 µM
same,potency estimated from few doses,CLK4,0.0563 µM
same,potency estimated from few doses,DYRK1A,1.76 µM
same,potency estimated from few doses,"GAK; compound concentrations: 100 nM and 1000 nM (sheet 'Samples'), CATDS: 0.20480817101344501",0.1 µM
same,potency estimated from few doses,JAK1,1.03 µM
same,potency estimated from few doses,PI4KB,0.315 µM
same,potency estimated from few doses,PIK3C2B,0.777 µM
same,potency estimated from few doses,TNIK,0.784 µM
CN1CCC(n2cnc(-c3ccc(F)cc3)c2-c2ccnc(N)n2)CC1 [SB-220455],potency estimated from few doses,CIT,0.23 µM
same,potency estimated from few doses,COX5A,0.656 µM
same,potency estimated from few doses,CSNK1A1,0.0247 µM
same,potency estimated from few doses,CSNK1D,0.00226 µM
same,potency estimated from few doses,CSNK1E,0.00587 µM
same,potency estimated from few doses,DDR2,0.578 µM
same,potency estimated from few doses,GAK; compound concentrations:100 nM and 1000 nM (sheet 'Samples'),1.35 µM
same,potency estimated from few doses,MAP2K2,0.185 µM
same,potency estimated from few doses,MAPK10,0.784 µM
same,potency estimated from few doses,MAPK11,1.13 µM
same,potency estimated from few doses,MAPK14,0.022 µM
same,potency estimated from few doses,MAPK9,0.45 µM
same,potency estimated from few doses,MAPKAPK2,0.00388 µM
same,potency estimated from few doses,NLK,0.0815 µM
same,potency estimated from few doses,NNT,1.29 µM
same,potency estimated from few doses,PIP4K2C,2.31 µM
same,potency estimated from few doses,PKN3,1.52 µM
same,potency estimated from few doses,PRKD2,1.58 µM
same,potency estimated from few doses,PSMC3,1.92 µM
same,potency estimated from few doses,RIPK2,0.246 µM
same,potency estimated from few doses,TGFBR1,2.02 µM

# — article PMC11062922 (Nature Chemical Biology, 2023)
